697 NFkB inh – inhibitors of the PMA/ionomycin-induced NF-kB reporter in 697 B cells | 697 B-cell NF-kB luciferase reporter, 16 h | inhibition, % at 4 µM | actives 0.33% (n = 330,000) | AID 435022; in the data active = inhibition above about 35%
Jurkat NFkB inh – lowers PMA/ionomycin-induced NF-kB signal in Jurkat cells; PMA/ionomycin-induced NF-kB luciferase reporter, luminescence; AID 435003; inhibition, % at 4 µM; actives 0.53% (n = 330,000); in the data active = inhibition above about 50%
TRPM1 prom inh – MITF TRPM1 promoter inhibition in SK-MEL-5 cells; inhibition, % at 12.5 µM; SK-MEL-5 TRPM1 promoter luciferase, 24 h; actives 0.83% (n = 330,000); AID 488899;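 active = mean inhibition across replicates of 60% or more, whatever share of single replicates reaches that level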
EBV LMP1 NFkB – inhibitors of Epstein-Barr LMP1-induced NF-kappaB reporter; LMP1-induced NF-kappaB luciferase reporter cells, luminescence; inhibition, % at 12.5 µM; actives 0.69% (n = 350,000); in the data active = inhibition above about 41%;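 note: 0% = neutral control wells and 100% = reference inhibitor control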
Gli-Sufu antag – Gli-Sufu pathway antagonism; Sufu-KO-LIGHT fibroblasts, Gli luciferase reporter luminescence; inhibition, % at 5 µM; actives 0.74% (n = 340,000); AID 588413;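 active = inhibition above about 55%, limit read from the data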;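 note: 0% = DMSO-treated cells and 100% = wells with medium but no cells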
Shn3 3UTR inh – reduces Shn3 3'UTR luciferase signal in osteoblasts; Clone20 osteoblast Shn3 3'UTR firefly luciferase, 24 h; inhibition, % at 12.5 µM; actives 0.52% (n = 360,000); AID 588674;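 active = mean inhibition of at least 75% with every replicate also reaching 75%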;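 note: 0% = median of neutral control wells and 100% = pilot-screen positive control compound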
The depositor's hits bear a star; . = not tested or not shown. Sampled rows, rich in hits. Any-hit rate of the full collection: about 2.3%.

SMILES | 697 NFkB inh | Jurkat NFkB inh | TRPM1 prom inh | EBV LMP1 NFkB | Gli-Sufu antag | Shn3 3UTR inh
Cn1nnnc1Sc1ncnc2scc(-c3cccc(C(F)(F)F)c3)c12 | -68 | 5 | 75* | 21 | -1 | 23
COc1ccc([N+](=O)[O-])c(S(=O)(=O)c2ccc(Cl)cc2)n1 | 17 | 13 | 71* | 62* | 4 | 94*
Cn1c(N)c(C(=O)COC(=O)CNC(=O)c2ccc(Cl)cc2Cl)c(=O)n(C)c1=O | -20 | -11 | -6 | 14 | 2 | -9
Cc1cc(NC(=O)c2ccc(C)s2)n(-c2nc3ccccc3[nH]2)n1 | 18 | 21 | -7 | 67* | -7 | 16
C=CCN=c1scc(C)n1/N=C/c1ccc(O)c(O)c1 | -130 | -3 | -52 | -8 | 40 | 92*
CC(C)=CC/C=C1\CCC(C(=O)O)C(C(=O)O)C1 (configuration not stated) | 5 | 7 | -8 | -8 | 0 | -7
Cc1cc(C(=O)N/N=C2\CCCC(=O)C2)c(C)n1-c1ccccc1 | -12 | -14 | -25 | -7 | -27 | -41
COc1ccc2cc3c(N)nn(C(=O)c4cccc([N+](=O)[O-])c4)c3nc2c1 | -9 | 27 | 7 | 46* | -36 | -21
COc1ccc(C(=O)Nc2sc3c(c2C#N)CCN(C(C)=O)C3)cc1 | -2 | 2 | 17 | -6 | -7 | 7
O=C(C#Cc1ccccc1)c1ccccc1 | . | . | . | -3 | . | 99*
CCOC(=O)C1=C(C)N=C2SCCC(=O)N2C1c1cc(Br)ccc1OC (configuration not stated) | -17 | -16 | 2 | -9 | -2 | -14
CN(C)c1ccc(NC2=C(Cl)C(=O)c3ccccc3C2=O)cc1 | -112 | -78 | 102* | 20 | -37 | 98*
COc1ccc(/C=N/NC(=O)c2c(C)n(C)c3ccc(OC)cc23)c(OC)c1 | 12 | 12 | -5 | 7 | -2 | 16
COc1ccc(C(=O)Nc2nnc(-c3ccccc3)s2)cc1 | -48 | -81 | -24 | -58 | -74 | -116
COC(=O)C1(S(=O)(=O)c2cc(Br)cc3c2N(C(C)=O)CC3)CC1 | -11 | 9 | 1 | -4 | -3 | -5
COc1cc(NC(=O)c2ccc3c(c2)OCO3)ccc1NC(=O)C(C)C | -11 | -7 | -16 | -7 | -1 | 12
COc1ccc(CC(=O)OCC(=O)N2CCN(S(=O)(=O)c3ccc(C)cc3C)CC2)cc1 | 8 | 9 | -1 | 69* | -3 | -16
COc1ccc(C(=O)/C=C/C(=O)N(CC(=O)NC2CCCCC2)Cc2ccccc2OC)c(O)c1 | . | . | 103* | 16 | 9 | -3
Cc1cc2c(ncn2C)c(NS(=O)(=O)c2cc(Cl)ccc2Cl)c1C | -9 | 7 | 4 | 3 | 3 | -1
Cc1ccccc1Cn1c(=N)n(CC(=O)c2ccc([N+](=O)[O-])cc2)c2ccccc21 | . | . | 66* | -26 | 32 | -13
O=C(Nc1cccc(NC(=O)c2ccc([N+](=O)[O-])o2)c1)c1ccco1 | 11 | 36 | 64* | -21 | 6 | 8
CCOCCn1c(SCc2ccc(F)cc2)nc2c1c(=O)[nH]c(=O)n2C | 2 | 14 | . | 3 | 3 | 14
CCC(=O)N1CCN(c2ccc(NC(=O)c3ccc([N+](=O)[O-])o3)cc2Cl)CC1 | . | . | 87* | -48 | 28 | 96*
O=C(NCCC1CCCCN1S(=O)(=O)c1cccs1)C(=O)Nc1cccc(F)c1 (configuration not stated) | -19 | -16 | -6 | -1 | 7 | 4
COc1ccc2cc(CNCCOCCOCCNCc3ccc4cc(OC)ccc4c3)ccc2c1 | . | . | 91* | -54 | 1 | 96*
SMILES | 697 NFkB inh | Jurkat NFkB inh | TRPM1 prom inh | EBV LMP1 NFkB | Gli-Sufu antag | Shn3 3UTR inh
CCCCN1C(=O)C(CC(=O)NCCN2CCOCC2)CC(C(=O)N2CCOCC2)=C1C (configuration not stated) | . | . | . | 3 | . | -27
CN(C)c1ccc(CNc2ncnc3sccc23)cc1 | -25 | 5 | 31 | 34 | 63* | 80
Cn1c(=N)n(CC(=O)c2ccc(Br)s2)c2ccccc21 | -190 | -119 | -15 | -43 | -17 | -29
CC(C)c1ccc(Oc2cccc3c2S(=O)(=O)N(C2CCCC2)CC(COCc2ccccc2)O3)cc1 (configuration not stated) | . | . | 12 | 9 | 3 | 86*
Cc1ccc(C)c(OCCC(=O)OCC(=O)NC(=O)NC2CCCCC2)c1 | 10 | 6 | -2 | 0 | 7 | -11
COc1ccc(/C=C2/CSC/C(=C/c3ccc(OC)c(OC)c3)C2=O)cc1OC | . | . | 99* | 90* | -6 | 98*
O=C(Nc1ncccc1O)c1ccc2c(c1)OCO2 | -130 | -37 | -47 | 25 | -33 | -140
Cc1nc(SCC(=O)NC2CCS(=O)(=O)C2)c(C#N)c(C)c1C (configuration not stated) | 17 | 4 | 3 | -6 | 1 | 7
Cc1ccc(-n2nnnc2Sc2ccc(S(=O)(=O)NCCN(C)C)cc2[N+](=O)[O-])cc1 | . | . | 92* | 47* | 13 | -46
Cc1nc2c(sc(=S)n2Cc2ccco2)c(=O)n1CC(=O)Nc1ccccc1F | 16 | -4 | -1 | -7 | 4 | 24
O=C(CCC1CCCN(C(=O)c2cccnc2)C1)NCc1ccccc1F (configuration not stated) | 1 | -2 | 2 | -7 | -6 | 5
CN(C)Cc1ccc(CNC(=O)c2ccc(Cl)c(S(=O)(=O)NC3CC3)c2)cc1 | -17 | -18 | -4 | -4 | 14 | -4
CCCCOc1ccc(Br)cc1CSC(=N)N | . | . | 14 | 1 | 65* | 92*
O=C(O)CSc1nc(SCc2ccccc2Cl)nc2c1CCCC2 | -3 | -7 | -9 | -28 | 9 | 0
CCc1nnc(NC(=O)CSc2nc3c(cc2C#N)CCC3)s1 | -136 | -75 | -42 | -7 | -55 | -53
CC(C)C(=O)NC(c1ccccc1)c1cc([N+](=O)[O-])c2cccnc2c1O (configuration not stated) | -74 | 13 | -3 | 16 | 2 | 17
COc1ccc(OC)c(CN2CCSCC2)c1 | 15 | 6 | -3 | 7 | 3 | -2
COc1cccc(-c2nnc3sc(C4CCCCC4)nn23)c1 | -50 | 7 | 0 | 45* | -35 | -8
COCCNC(=O)C1CCCN(C(=O)c2sccc2C)CC1 (configuration not stated) | . | . | . | . | . | -30
CCCN1C/C(=C/c2cccc([N+](=O)[O-])c2)C(=O)/C(=C/c2cccc([N+](=O)[O-])c2)C1 | . | . | 100* | 88* | 0 | 18
Cc1ccc(C(=O)Nc2nnc(SCC(=O)N3CCCc4ccccc43)s2)cc1 | -77 | -11 | 32 | 51* | -50 | -11
NC(=O)CC(NC(=O)Cc1ccc(Br)cc1)c1ccc(N2CCN(c3ccccc3)CC2)c([N+](=O)[O-])c1 (configuration not stated) | -2 | 17 | 13 | 18 | -26 | 44
COC(=O)c1ccc(CNC(=O)c2sccc2-c2ccccc2)cc1 | -16 | -10 | 79* | 4 | 8 | 17
COc1ccc(OC)c(CCNC(=O)C(C)n2nc(C)c3c(C)n(-c4ccccc4)nc3c2=O)c1 (configuration not stated) | 1 | 3 | 9 | 4 | 10 | 6

Compound activity from PubChem.
